Screening data (PubChem BioAssay)
Compounds with a hit are over-represented: about 12% of the library has one in this group of screens.
Sfp PPTase inh: Sfp phosphopantetheinyl transferase inhibition; 3.5% of 310,000 active; Biochemical Sfp PPTase activity, qHTS; Potency, µM, for inactives: largest response in the series, negative = inhibition, most hits filed as inhibitors; Q9F4F7;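 also: the enzyme is Sfp with the accession as filed and its product quenches rhodamine fluorescence; 0% = enzyme reaction without inhibitor and -100% = no enzyme wells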
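Compounds were incubated with enzyme (final 15 nM) for 15 min at room temperature before substrate addition started the reaction. Fluorescence at 525 nm excitation, 598 nm emission was recorded immediately and after 30 minutes.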
BAZ2B block: BAZ2B (human) inhibition; Q9UIF8; AlphaScreen BAZ2B-H3K14Ac peptide displacement; Potency, µM (top dose mostly 114 µM), for inactives: at the top dose activity change, negative = inhibition, hits mostly inhibitors; 4.4% of 360,000 active; also: % is scaled to controls: 0 for no effect and ±100 for the full control effect; nearly all actives have a fitted effect of over 60% in size
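BAZ2B 50 nM plus b-H3(5-23)K14Ac 50 nM, PBS pH 7.4/0.01% Tween-20, 30 min RT; compound added (max 110 uM), 30 min RT; streptavidin donor/Ni-chelate acceptor beads 10 ug/mL final, 20 min dark; AlphaScreen read.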
L3MBTL1 block: L3MBTL1 (human) inhibition; 0.66% of 230,000 active; AID 485360; Q9Y468; Potency, µM (top dose mostly 57.1 µM), inactives show top-dose activity, negative = inhibition, most hits filed as inhibitors; AlphaScreen L3MBTL1–H3K9me1 peptide binding; also: % is scaled to controls: 0 for no effect and ±100 for the full control effect; nearly all actives have a fitted effect of over 60% in size
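First, the protein-peptide complex forms for 30 min at room temperature (L3MBTL1 50 nM, biotinylated H3K9me1 peptide 75 nM). Next, compounds are pin-transferred and incubated 30 min. Finally, AlphaScreen beads are added and read after 30 min.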
HP1b binding inh: HP1-beta chromodomain-methylated histone interaction inhibition | P83916 | AlphaScreen HP1-beta / biotin-H3K9me3 peptide binding | Potency, µM (top dose mostly 114 µM), without a hit: at the top dose activity change, negative = inhibition, most hits filed as inhibitors | 0.56% of 390,000 active | AID 540317; also: nearly all actives have a fitted effect of over 70% in size
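AlphaScreen: HP1-beta (50 nM) preformed 30 min with biotin-H3(1-18)K9me3 peptide (50 nM) in PBS pH 7.4, 0.01% Tween-20. Compound added for 30 min at RT, then streptavidin donor/nickel chelate acceptor beads (10 ug/mL) for 30 min.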
JMJD2A Tudor inh: inhibitors of human JMJD2A Tudor domain; 4.4% of 390,000 active; AlphaScreen JMJD2A-Tudor / H3K4me3 peptide binding; Potency, µM (series often up to 114 µM), without a hit: at the top dose activity change, negative = inhibition, hits mostly inhibitors; also: % is scaled to controls: 0 for no effect and ±100 for the full control effect; nearly all actives have a fitted effect of over 50% in size
Target sequence (O75164 whole entry, looked up, the tested form may be a part): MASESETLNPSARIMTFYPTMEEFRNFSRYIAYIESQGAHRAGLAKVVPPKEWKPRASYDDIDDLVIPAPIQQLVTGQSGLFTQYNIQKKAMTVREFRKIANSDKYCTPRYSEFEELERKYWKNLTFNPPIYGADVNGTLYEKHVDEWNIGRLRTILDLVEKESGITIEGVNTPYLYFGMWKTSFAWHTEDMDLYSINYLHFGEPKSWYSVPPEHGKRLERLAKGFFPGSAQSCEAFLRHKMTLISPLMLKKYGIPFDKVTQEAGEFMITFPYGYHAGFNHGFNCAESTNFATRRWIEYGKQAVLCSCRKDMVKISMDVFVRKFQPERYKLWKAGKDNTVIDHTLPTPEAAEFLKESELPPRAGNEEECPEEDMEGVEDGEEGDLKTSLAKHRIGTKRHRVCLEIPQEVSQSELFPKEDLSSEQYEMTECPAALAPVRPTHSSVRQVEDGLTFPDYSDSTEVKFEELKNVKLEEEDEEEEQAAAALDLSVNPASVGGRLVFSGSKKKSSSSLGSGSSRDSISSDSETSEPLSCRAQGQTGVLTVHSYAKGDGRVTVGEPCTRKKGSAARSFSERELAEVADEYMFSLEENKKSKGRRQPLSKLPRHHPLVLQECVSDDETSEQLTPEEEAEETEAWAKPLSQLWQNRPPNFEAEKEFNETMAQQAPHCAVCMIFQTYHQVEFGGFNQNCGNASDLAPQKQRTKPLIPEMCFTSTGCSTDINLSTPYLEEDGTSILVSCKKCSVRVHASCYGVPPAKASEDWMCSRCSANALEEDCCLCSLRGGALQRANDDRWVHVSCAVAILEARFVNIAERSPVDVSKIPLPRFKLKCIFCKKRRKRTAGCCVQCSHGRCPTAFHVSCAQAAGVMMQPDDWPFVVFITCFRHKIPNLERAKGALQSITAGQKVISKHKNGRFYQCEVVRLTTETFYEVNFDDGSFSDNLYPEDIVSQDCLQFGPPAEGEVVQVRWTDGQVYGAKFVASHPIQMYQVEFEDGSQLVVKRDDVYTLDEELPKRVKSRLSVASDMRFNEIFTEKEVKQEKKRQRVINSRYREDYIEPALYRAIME
G9a block: inhibitors of human histone lysine methyltransferase G9a; G9a H3K9 monomethylation, AlphaScreen, 2 h; Potency, µM (series often up to 102 µM), without a hit: top-dose activity, negative = inhibition, actives largely listed as inhibitors; Q96KQ7; 8.8% of 350,000 active; also: % is scaled to controls: 0 for no effect and ±100 for the full control effect; nearly all actives have a fitted effect of over 75% in size
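Enzyme 20 nM + cpd, 15 min RT; add b-H3K9 pep 500 nM / SAM 20 uM; 2 h RT; anti-H3K9me1 Ab 0.5 ug/mL + SA donor / anti-rabbit acceptor beads 20 ug/mL each, 10 min; AlphaScreen read.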
Starred values were filed as active, the others as inactive; ? = inconclusive; . = not tested or not shown; ! = a repeat was not active; [ ] = dose if it differs, or a comment. Calls follow the shape of the dose curve; as a rule, active = well fitted curve in the direction sought with a large enough effect; inconclusive = small, poorly fitted or top-dose-only effect, or another doubt; inactive = no such curve, though single readings can be large; an effect the other way counts as inactive or inconclusive. Potency is read from the fitted curve at half-maximal effect.

SMILES | Sfp PPTase inh | BAZ2B block | L3MBTL1 block | HP1b binding inh | JMJD2A Tudor inh | G9a block
CNc1nc(-c2ccccc2)[n+](-c2ccc(C)cc2)s1 | 3.2µM* | 7.9µM* | -5% | 11µM* | 20µM* | 1.4µM*
Cc1c(Cl)cccc1NC(=O)C1COc2ccccc2O1 (stereo unspecified) | 19% | 2% | 8% | 41% | 5% | 17%
Cc1ccc(-n2nc(C)c3c(C(F)(F)F)cc(-c4cccnc4)nc32)cc1C | . | 9% | . | 38% | -3% | -6%[59 µM]
COc1ccccc1NS(=O)(=O)c1cc(NC(=O)COc2ccccc2F)ccc1N1CCOCC1 | . | . | -8% | 18µM* | -19% | .
O=C(COC(=O)c1ccc2ccccc2c1O)NCC(F)(F)F | 9% | 79µM* | 2% | -8% | ? | -13%
O=C1CCCC2=C1C1(CCCC1)N=C(Nc1nc3cc(Cl)ccc3o1)N2 | . | . | . | . | -21% | .
COc1ccc(Cl)cc1NC(=S)N(Cc1ccccc1C)CC1CCC(C(=O)O)CC1 (stereo unspecified) | 56µM* | 6% | . | 8% | -14% | 28µM*
CCN1CCN(c2csc3ccc(C)cc3c2=O)CC1 | . | ? | . | 20%[57 µM] | -19% | -37%[59 µM]
COc1ccccc1C(=O)COC(=O)c1nc2nc(C)cc(C)n2n1 | . | 23% | -10% | 14% | -12% | -38%
CN=c1scc(-c2ccccc2F)n1/N=C/c1ccc[nH]1 | -7% | 32µM* | . | 40µM* | 50µM* | 18µM*
COC(CNc1ncnc2c1cnn2C)OC | 7% | ? | -20% | 26% | 2% | ?
COCCn1c(Cc2ccccc2)nnc1SCC(=O)Nc1oc(C)c2c(C)n[nH]c(=O)c12 | . | -15% | 8% | 53% | -13% | 14µM*
S=C1SCN(CC2CC2)CN1CC1CC1 | 35µM* | ? | . | 26% | -9% | -27%
O=C(CSc1ncn[nH]1)N1CCCCC1 | 9% | -10% | . | 32% | 4% | .
CCOc1ccc(NC(=S)N(CCc2c(C)[nH]c3ccccc23)Cc2cccnc2)cc1 | 4% | ? | ? | -8% | ? | ?
c1ccc(Cn2c(SCc3nc4ccccc4s3)nnc2-c2ccco2)cc1 | 20µM* | ? | 2%[11.4 µM] | ? | 32µM* | 7.1µM*
O=C(NC1CCCCC1)c1c[nH]c2ccc(S(=O)(=O)Nc3ccccc3F)cc2c1=O | . | . | . | 53% | -16% | -29%[59 µM]
Oc1ccc(-c2nc3ccc4ccccc4c3c3c2CCC3)cc1O | -9% | 50µM* | -7% | ? | ? | ?
Cc1ccc(C)c(SCC(=O)Nc2cc(S(=O)(=O)N3CCOCC3)ccc2C)c1 | . | 6% | 2% | 16% | -18% | 14µM*
Cc1sc(NC(=O)/C=C/c2ccco2)c(C(=O)OC(C)C)c1C | 32µM* | -10% | -3% | 39% | 9% | ?
S=c1[nH]nc(COc2cccc3ccccc23)n1Cc1ccccc1 | 7% | -8% | 4% | 29% | -13% | -30%
O=C(CSc1nc2ccccc2o1)Nc1nccs1 | -23% | 0% | -15% | 33% | -5% | 16%
CN(C)c1ccc(CNS(=O)(=O)c2csc(C(N)=O)c2)cc1 | 7% | -11% | . | 15% | -17% | 50µM*
CC(C)N(C(=O)CSc1nc2ccccc2n1-c1ccccc1)C(C)C | 79µM* | -7% | 1% | 40% | -14% | 21%[0.0925 µM]
Cc1cccc(CC2SC(N)=NC2=O)c1 (stereo unspecified) | -20% | 1% | . | -8% | -9% | 50µM*
SMILES | Sfp PPTase inh | BAZ2B block | L3MBTL1 block | HP1b binding inh | JMJD2A Tudor inh | G9a block
COc1ccc2c(CC(=O)Nc3ccc(OC)c(S(=O)(=O)N4CCOCC4)c3)coc2c1 | 9% | -31% | -3% | 2% | -23% | 0%[59 µM]
O=C(NCC(c1cccnc1)N1CCOCC1)C(=O)Nc1ccc(Cl)cc1 (stereo unspecified) | . | -14% | . | 21% | -3% | -4%[59 µM]
COc1ccc(S(=O)(=O)c2c(SC)nn(CC(=O)Nc3cccc(C)c3C)c2N)cc1 | . | -13% | . | 12% | -17% | -3%[59 µM]
CCCCN(C)S(=O)(=O)c1ccc(C(=O)Nc2nnc(C3=COCCO3)o2)cc1 | 14% | . | . | 22% | ? | ?
Cc1ccc(CN2CCSc3ccc(C(=O)N4CCN(c5ncccn5)CC4)cc32)cc1 | 50µM* | -29% | -5% | -9% | ? | -25%[12.7 µM]
O=C(CSc1ccc(-c2ccccn2)nn1)NCc1ccc(F)cc1 | -2% | 3.2µM* | . | 12% | 7.9µM* | -16%
CC1=NN(c2ccc(C)cc2C)C(=O)C1C(c1ccccc1)C1C(=O)N(c2ccc(C)cc2C)N=C1C (stereo unspecified) | -9% | 56µM* | -12% | -1% | ? | ?
C=C1c2cccc(C(F)(F)F)c2O[C@H](C(=O)OCC)[C@H]1OC | . | . | -5% | 56% | -13% | .
O=C(NCCCN1CCN(c2ccccc2F)CC1)c1ccc2nc(CCc3ccccc3)oc2c1 | . | ? | . | -9%[57 µM] | ? | -44%[59 µM]
O=C(CNCc1ccccc1Cl)Nc1ccccc1N1CCCCC1 | -12% | 22µM* | 17% | ? | 22µM* | 10µM*
COc1ccc(N(C(C)=O)S(=O)(=O)c2cc(OC)ccc2OC)cc1 | 15% | -3% | -1% | 21% | -12% | -7%[12.7 µM]
CN(Cc1cn(-c2ccccc2)nc1-c1cc2ccccc2o1)C(=O)CCC(=O)O | 16% | -22% | 2% | -23% | 32µM* | -1%
COc1ccccc1N1CCN(c2nc3ccccc3nc2C(C#N)C(=O)OC(C)C)CC1 (stereo unspecified) | -3% | ? | -14% | -19% | ? | 14µM*
O=[N+]([O-])c1ccc(N/N=C2/CCCCC2c2ccccn2)cc1 (stereo unspecified) | -15% | ? | ? | -11%[57 µM] | 16µM* | 32µM*
O=S(=O)(c1ccc(=S)[nH]c1)N1CCOCC1 | . | -5% | 2% | -19% | 11µM* | ?
CC1=C(/C=N/Nc2ccc([N+](=O)[O-])cc2[N+](=O)[O-])C(C)(C)CCC1 | -5% | 3.5µM* | ? | 8.9µM* | 2.8µM* | 20µM*
O=C(c1ccccc1)c1cnc2ccc(Cl)cc2c1N1CCOCC1 | 8% | ? | . | -1% | ? | 50µM*
Cc1ccc(C(=O)Nc2ccc3nc(SCC(=O)N4CCCc5ccccc54)sc3c2)cc1 | . | -9% | . | 35% | -15% | -27%[59 µM]
COc1ccc(CN2CCN(Cc3ccc(C(F)(F)F)cc3)CC2)c(OC)c1 | 71µM* | 25µM* | . | ? | 5.6µM* | 40µM*
CCOC(=O)C1=C(COC(=O)/C=C/c2ccc(OC)cc2)NC(=O)NC1C (stereo unspecified) | . | 3% | -6% | 10% | -5% | -24%
COc1ccc(C2c3[nH]c4ccc(OC)cc4c3CCN2C(=O)Nc2ccccc2)cc1 (stereo unspecified) | . | ? | . | -7% | ? | ?
